PubChem BioAssay (NCI)
Compounds without any hit were thinned out: in the full panel of roughly 79,000, 15% have a hit. Active and inactive are the calls of the source. Cut-off read from the data, not from the text of the source: active = growth inhibition above about 70%; inactive = the rest. Where a SMILES comes first, the peptide text is derived from it. [ ]: non-standard residue; d: D form. ξ: configuration not given here. ξH = NC(Cc1c[nH]cn1)C(=O)O

What was measured:
[1] = NCI Yeast Anticancer Drug Screen. Data for the rad50 strain (AID 155);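 note: 0% = growth of vehicle-only cultures of the same strain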; conditions: S. cerevisiae rad50 strain growth inhibition; at 50.0 µM; active compounds read high
How it was run: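 Growth of the mutant yeast was measured after compound exposure and referenced to vehicle-treated cultures.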

[2] = NCI Yeast Anticancer Drug Screen. Data for the mec2-1 strain (AID 157); conditions: S. cerevisiae mec2-1 strain, at 50.0 µM, active compounds read high
How it was run: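 Growth inhibition is read against vehicle-treated controls after compound exposure of the mec2-1 yeast strain, which is defective in DNA damage repair or cell cycle control.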

[3] = NCI Yeast Anticancer Drug Screen. Data for the sgs1 mgt1 strain (AID 161);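 note: 0% = growth of cultures given vehicle only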; conditions: S. cerevisiae sgs1 mgt1 strain, at 50.0 µM, active compounds read high
How it was run: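 Percent growth inhibition was derived by comparing compound-exposed mutant yeast with vehicle-exposed cultures. The strain carries alterations in DNA damage repair.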

[4] = NCI Yeast Anticancer Drug Screen. Data for the cln2 rad14 strain (AID 165);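 note: 0% = growth equal to vehicle treated cultures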; conditions: S. cerevisiae cln2 rad14 strain, at 50.0 µM, active compounds read high
How it was run: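 Growth inhibition, relative to vehicle-treated controls, is the read-out. The test organism is a yeast strain with defined genetic alterations, cln2 rad14.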

[5] = NCI Yeast Anticancer Drug Screen. Data for the bub3 strain (AID 167); conditions: S. cerevisiae bub3 mutant strain, at 50.0 µM, active compounds read high
How it was run: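 Whole-cell yeast assay. The mutant strain was incubated with compounds, and growth inhibition was determined by comparison with vehicle-treated cells.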

[6] = NCI Yeast Anticancer Drug Screen. Data for the mlh1 rad18 strain (AID 175); conditions: S. cerevisiae mlh1 rad18 strain growth inhibition; at 50.0 µM; active compounds read high
How it was run: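 Cells of a genetically altered yeast strain, deficient in DNA damage repair, were treated with compound. Their growth was then compared with that of vehicle-treated cultures to give inhibition.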

Measured: growth inhibition

Cn1nnnc1NN(c1nnnn1C)C1C=CCC=C1
inactive: [1] 6.4% | [2] -6% | [3] 0% | [4] -18% | [5] 1.95% | [6] -10.7%

COC1(C)CNc2ccccc2C(=O)N1 (stereo unspecified)
inactive: [1] 6.65% | [2] -7.4% | [3] 22.9% | [4] 19.1% | [5] 23.1% | [6] 6.55%

Cc1ccc(NC(=S)N2CCCC2)cc1
inactive: [1] 5.9% | [2] -12.9% | [3] -18.8% | [4] -94.2% | [5] -13.4% | [6] -0.7%

CSc1cnc2ccccc2c1Sc1c[nH]c2ccccc2c1=O
inactive: [1] -15% | [2] 3.65% | [3] 1.15% | [4] 11.8% | [5] -8.05% | [6] -12.4%

CCCOc1cc2c(cc1C(C)c1ccc(OCC)c(C)c1)OCO2 (stereo unspecified)
inactive: [1] -1.7% | [2] 0.75% | [3] -9.05% | [4] -94% | [5] -3.9% | [6] -5.1%

c1ccc2c(c1)C1CCCCCC21N1CCOCC1 (stereo unspecified)
inactive: [1] 18% | [2] 1.05% | [3] -14.4% | [4] -5.45% | [5] -30.4% | [6] 7.6%

O=[N+]([O-])c1cccc2ccc(N/N=C/c3ccccc3O)nc12
inactive: [1] 18.8% | [2] -4.05% | [3] 42.2% | [4] 1.85% | [5] 7.25% | [6] 19.8%

COC(=O)/C(=N\NC(=S)NN)C(C(=O)C(=O)Nc1ccccc1C(N)=O)c1nc2ccccc2[nH]c1=O (stereo unspecified)
inactive: [1] 24.9% | [2] 6.9% | [3] 14.9% | [4] -42.5% | [5] -4.5% | [6] 23.1%

Brc1nc2c3ccccc3ncn2c1Br
inactive: [1] 45.2% | [2] -3.05% | [3] 21.3% | [4] -4.25% | [5] 1.7% | [6] 23.3%

CC/C(C)=C1\OC(=O)C(C)C(O)C(Cc2cccnc2)NC(=O)C(NC(=O)c2ncccc2O)C(C)OC1=O (stereo unspecified)
inactive: [1] -4.45% | [2] 3.7% | [3] 0.45% | [4] -10.4% | [5] -3% | [6] -14.9%

CN(C)CCNc1ncnc2nc(-c3ccc4ccccc4c3)[nH]c12
inactive: [1] -11% | [2] -20.9% | [3] 7.8% | [4] 11.6% | [5] 3.05% | [6] -18.6%

Cc1cc(C)c(Br)cc1C
inactive: [1] 4.9% | [2] 15% | [3] 5.8% | [4] 3.4% | [5] 3% | [6] -5.35%

CC1=CC(=O)/C(=C\c2ccc3c(c2)OCO3)C(C)(C)C1
inactive: [1] -23.1% | [2] -8.45% | [3] 4.5% | [4] -19.4% | [5] 52.3% | [6] -1.5%

C=C(C)C(O)C(O)C(=C)C (stereo unspecified)
inactive: [1] -6.35% | [2] -17.8% | [3] -15.6% | [4] -1.7% | [5] 12.9% | [6] -4%

C[S+]1CC2C3CC(C#N)C(C3)C2C1 (stereo unspecified)
inactive: [1] 2.4% | [2] 11.2% | [3] 2.95% | [4] -28.1% | [5] -1.85% | [6] 16.9%

N#CCC(=O)N1CCc2ccccc2C1
inactive: [1] -30.9% | [2] 0.45% | [3] 1.85% | [4] -79.7% | [5] 9.6% | [6] 14.2%

CC(C#N)N(C)c1c([N+](=O)[O-])c(=O)n(C)c(=O)n1C (stereo unspecified)
inactive: [1] -5.85% | [2] -13.3% | [3] -5.4% | [4] -14.9% | [5] -2.7% | [6] -20.7%

NCC(=O)NC(Cc1cnc[nH]1)C(=O)NCC(=O)O (stereo unspecified) (H-Gly-[ξH]-Gly-OH)
inactive: [1] -3.45% | [2] 7.9% | [3] -0.2% | [4] -31.6% | [5] 6.2% | [6] 5.15%

Nc1nc2ncn(COC(CO)CO)c2c(=O)[nH]1
inactive: [1] 7% | [2] 6.9% | [3] -2.3% | [4] 18.6% | [5] 0.85% | [6] 20.1%

O=C(Nc1nc(=S)[nH][nH]1)C(=O)C1C(=O)Nc2ccccc2S1=O (stereo unspecified)
inactive: [1] 3.45% | [2] -10.8% | [3] -4.2% | [4] 4% | [5] -20.9% | [6] -0.6%

CC1[C@@H]2CC=C3[C@H]4CCC5Cc6nc7c(nc6C[C@@]5(C)C4CC(=O)[C@]32CO[C@]12OC(C)(C)CC2O)CC1CC[C@@H]2C3=C[C@H]4O[C@@]5(O[C@@](C)(CO)C[C@@H]5O)C(C)[C@@]4(O)[C@]3(C)[C@@H](O)CC2[C@]1(C)C7 (stereo partly specified)
active: [3] 90.7%
inactive: [1] 37.5% | [2] 40.9% | [4] 57.2% | [5] 47% | [6] 40.1%

CN(C)/C=N/c1nc2ncn(CCOC(=O)c3ccccc3)c2c(=O)[nH]1
inactive: [1] -20.6% | [2] -24.6% | [3] 11.3% | [4] 10.6% | [5] -11.4% | [6] -20.9%

COCC1OCCN1C (stereo unspecified)
inactive: [1] 12.7% | [2] 7.75% | [3] -10% | [4] 17.4% | [5] 5.65% | [6] -32.1%

CCOC(=N)c1ccc(C(=N)OCC)cc1
inactive: [1] -11.2% | [2] -29.4% | [3] -29.4% | [4] -20.8% | [5] -32.5% | [6] -41.7%

O=[N+]([O-])c1ccc(NC2CCCCC2)nc1
inactive: [1] 14% | [2] -9.85% | [3] 13.9% | [4] 7.65% | [5] 42.6% | [6] -1.55%

Cc1ccc(NC(=O)c2cc3ccccc3c(N=Nc3ccccc3O)c2O)c(C)c1
inactive: [1] -11.9% | [2] 5.4% | [3] 9% | [4] 9.85% | [5] 12.6% | [6] 10.7%

C/C(COC(=O)c1cc(C)nc2ccccc12)=N\O
inactive: [1] -22.6% | [2] 17% | [3] -0.65% | [4] -20.8% | [5] 21.1% | [6] -11.6%

CN(C)c1ccc(/C=C(\C#N)c2cccc(Br)c2)cc1
inactive: [1] -2.45% | [2] -7.3% | [3] 3.1% | [4] -11.3% | [5] 12.1% | [6] -0.05%

CCN(CC)CCCNc1ccnc2ccc(Cl)cc12
inactive: [1] -9.9% | [2] -15.6% | [3] 5.45% | [4] -17.9% | [5] 13.9% | [6] 2.55%

Cc1ccc(NC(=O)CCc2cc(C(C)(C)C)nc(=S)[nH]2)cc1C
inactive: [1] -36.6% | [2] -27.5% | [3] -46.5% | [4] -30.6% | [5] -35.8% | [6] -34%

CCCCCCCCCCC/C=N\[N+](C)(C)C
active: [1] 98.3% | [2] 99.3% | [3] 98.7% | [4] 96.8% | [5] 98.8% | [6] 98.2%

COC(=O)c1c2c(C)ccc(C)c2nc2c(C)ccc(C)c12
inactive: [1] -5.6% | [2] -41% | [3] -2.05% | [4] -15.3% | [5] 22.7% | [6] -41%

COC(=O)c1sc2ccccc2c1C
inactive: [1] -12.4% | [2] -3.6% | [3] -7.05% | [4] -54.9% | [5] -17.8% | [6] 10.7%

CC(=O)c1cc2c(cc1C)CCCC2(C)C
inactive: [1] 0.95% | [2] -3.8% | [3] -2.4% | [4] -1.5% | [5] 4.4% | [6] 1.35%

CC1(C(=O)O)CCCCCCC1O (stereo unspecified)
inactive: [1] 10.2% | [2] 9.55% | [3] -2.55% | [4] 8.1% | [5] -6.1% | [6] -7.9%

C/C1=C/C2=CC(C)C[C@@H]2C(=O)[C@]2(C)C(=O)CC(C)(C)[C@H]2CC1=O (stereo partly specified)
inactive: [1] 5.5% | [2] -8.6% | [3] 22.4% | [4] 5% | [5] -13.6% | [6] -87.3%

COc1cc(C(C)=O)cc(OCc2ccccc2)c1OC
inactive: [1] -2.85% | [2] 15.7% | [3] 18.2% | [4] -13.1% | [5] 15.4% | [6] 7.25%

CC(=O)Oc1cccc(/C=C/C(=O)O)c1
inactive: [1] 19% | [2] 29.3% | [3] 22.9% | [4] 3.75% | [5] 39.6% | [6] 18.9%

COc1cc(-c2c(C)oc(C)c2C(C)=O)ccc1OCc1ccccc1
inactive: [1] 9.6% | [2] -1.95% | [3] -9.1% | [4] 11.8% | [5] 14.8% | [6] 14.4%

CN/C=C(/OCc1ccccc1)c1ccc(O)c(O)c1
inactive: [1] 2.2% | [2] 0.9% | [3] 3.05% | [4] -6% | [5] -19.7% | [6] 19.2%

Cc1cc2ncn(C3OC(CO)C(O)C3O)c2cc1C (stereo unspecified)
inactive: [1] -2.7% | [2] 8.35% | [3] -8.25% | [4] 21.5% | [5] -8.2% | [6] 2.65%
